TDP1 cell CPT = growth inhibition of DT40 Tdp1-/-;hTDP1 cells with camptothecin (screen for TDP1 inhibitors). chicken DT40 Tdp1-/-;hTDP1 cells + 20 nM CPT, ATP luminescence, 48 h. Potency, µM (top dose mostly 46.2 µM), usual class: inhibitors. hit rate 12% among 420,000; further: nearly all actives have a fitted effect of over 55% in size
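Chicken DT40 Tdp1-/- cells stably complemented with human TDP1 were seeded at 400 cells/well in medium containing 20 nM camptothecin, exposed to pin-transferred compounds, and grown at 37 °C for at least 48 hr. Viability was read as ATP luminescence.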
TDP1 inh = TDP1 (human) enzyme inhibition. Q9NUW8. recombinant TDP1, AlphaScreen DNA substrate cleavage. Potency, µM (highest dose often 130 µM), actives largely listed as inhibitors. hit rate 0.28% among 350,000. AID 485290; further: nearly all actives have a fitted effect of over 40% in size
Target sequence (Q9NUW8 whole entry, looked up): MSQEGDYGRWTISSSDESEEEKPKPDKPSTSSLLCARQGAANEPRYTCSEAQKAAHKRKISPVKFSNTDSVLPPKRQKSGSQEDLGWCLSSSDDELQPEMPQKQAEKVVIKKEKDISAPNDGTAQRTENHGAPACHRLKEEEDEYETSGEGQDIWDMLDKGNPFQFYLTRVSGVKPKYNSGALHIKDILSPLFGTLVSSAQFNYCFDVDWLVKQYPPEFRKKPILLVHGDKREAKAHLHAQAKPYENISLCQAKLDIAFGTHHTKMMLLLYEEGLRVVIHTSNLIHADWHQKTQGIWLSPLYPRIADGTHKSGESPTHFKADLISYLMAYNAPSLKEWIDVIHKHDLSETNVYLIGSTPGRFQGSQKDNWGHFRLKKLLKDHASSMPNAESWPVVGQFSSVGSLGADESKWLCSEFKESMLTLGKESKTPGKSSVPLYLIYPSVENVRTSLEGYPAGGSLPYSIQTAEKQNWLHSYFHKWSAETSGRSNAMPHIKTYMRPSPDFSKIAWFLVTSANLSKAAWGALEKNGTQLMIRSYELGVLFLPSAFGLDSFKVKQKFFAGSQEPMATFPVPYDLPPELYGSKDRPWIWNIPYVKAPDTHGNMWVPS
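AlphaScreen read-out: signal falls as enzyme removes the 3' tyrosine-FITC from a 5'-biotinylated DNA oligo (15 nM, 5 min, RT). Enzyme was E. coli-made recombinant Tdp1 at 1 nM, exposed to compound for 15 min beforehand; beads 10 ug/ml, 10 min.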
ClpP mod = qHTS Assay for Activators of ClpP. ATP-dependent Clp protease proteolytic subunit (Bacillus subtilis (strain 168)), P80244. purified B. subtilis ClpP, FRET peptide cleavage, 20 min. Potency, µM (highest dose often 57.5 µM). hit rate 1.9% among 340,000; active means well fitted falling curve with a large enough effect; inconclusive means small, poorly fitted or top-dose-only effect; inactive means no such curve, though single readings can be large or run the other way; further: the source files actives as falling curves though it sought activators and does not explain the sign; nearly all actives have a fitted effect of over 65% in size
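FRET quenching reversal measured ClpP activation: 10 microg/mL B. subtilis ClpP at pH 8 with the FRET-FV decapeptide, read at 430 nm after 320 nm excitation. The 20-min minus 0-min signal was scaled between DMSO/no-enzyme wells and ADEP (5.8 microM final).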
TDP1 cell noCPT = qHTS for Inhibitors of human tyrosyl-DNA phosphodiesterase 1 (TDP1): qHTS in cells in absence of CPT. DT40 Tdp1-/- hTDP1 cells, no CPT, ATP luminescence, 48 h. AID 686978, 2013. Potency, µM (highest dose often 46.2 µM), usual class: inhibitors. hit rate 15% among 420,000; further: nearly all actives have a fitted effect of over 55% in size
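Readout: luminescence from CellTiter-Glo after 30 min in the dark at RT. Cells: DT40 Tdp1-/- with stable hTDP1, 400/well. Exposure: compounds alone, ≥48 hr, 37 °C.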
Each line names hits and unclear results; the compound was inactive in the other large screens. Shown are actives, neighbours in structure and some others; about 17% of the full set was active somewhere. Unless noted, the call rests on the fitted dose curve; in most records, active means well fitted curve in the direction sought with a large enough effect; inconclusive means small, poorly fitted or top-dose-only effect, or another doubt; inactive means no such curve, though single readings can be large; an effect the other way counts as inactive or inconclusive.

Nc1ccc2oc(-c3ccccn3)nc2c1	TDP1 cell CPT inconclusive, TDP1 cell noCPT inconclusive
O=C1NC[C@@H](CCCCN2C[C@H](Cc3ccc(O)cc3)N(Cc3ccccc3)C(=O)C2=O)N(CCC2CCCCC2)C1=O	none (no result: TDP1 inh)
O=C(OCC#CCSc1nnc(-c2cccc3ccccc23)o1)c1ccc(SC(F)(F)F)cc1	none (no result: TDP1 cell CPT, ClpP mod, TDP1 cell noCPT)
Cc1ccn2c(c1)nc(=O)c1cc(S(=O)(=O)N3CCC(C)CC3)c(Cl)cc12	none (no result: TDP1 cell CPT, TDP1 cell noCPT)
Cc1cc(C)nc(Nc2nc(C(N)Cc3ccccc3)cs2)n1 (centres undefined)	TDP1 cell CPT 5.8µM, TDP1 cell noCPT 5.17µM (no result: TDP1 inh)
NC1=NC(c2ccc(Cl)cc2)C(C(=O)c2ccccc2)N1 (centres undefined)	TDP1 cell CPT inconclusive, TDP1 cell noCPT 12µM (no result: TDP1 inh)
Cc1ccccc1Cn1cccc1/C=C1/C(=N)N2C=CSC2=NC1=O	TDP1 cell CPT 18.4µM, TDP1 cell noCPT 29.1µM
O=C(Nc1cccc(S(=O)(=O)N2CCOCC2)c1)c1ccc(Cl)nc1	TDP1 cell CPT 16µM, TDP1 cell noCPT 23µM
COc1ccc(NC(=O)c2cnn(-c3ccc(F)cc3F)c2C2CCN(C(=O)OC(C)(C)C)CC2)cc1Cl	TDP1 cell CPT inconclusive, TDP1 cell noCPT 18.4µM
Cc1ccsc1C(C(=O)NC(C)(C)C)N(C(=O)c1csnn1)c1ccccc1 (centres undefined)	none
O=C(CN1C(=O)/C(=C/c2cccc(Br)c2)SC1=S)N1CCCC1	TDP1 cell CPT 3.3µM, TDP1 cell noCPT 9.2µM
c1nc(NCc2ccoc2)c2cc(-c3ccc4c(c3)OCO4)ccc2n1	none (no result: TDP1 cell CPT, ClpP mod, TDP1 cell noCPT)
COc1cc(OC)cc(-c2nnc3n2N=C(c2c(OC)cccc2OC)CS3)c1	none (no result: TDP1 cell CPT, ClpP mod, TDP1 cell noCPT)
CCCCCCCCCCn1ccc(=N)cc1	TDP1 cell CPT 0.0058µM, TDP1 cell noCPT 0.0184µM
COc1ccc(C(C(=O)NC2CCCC2)N(C(=O)c2snc(C(N)=O)c2N)c2cc(C)ccc2OC)cc1OC (centres undefined)	TDP1 cell CPT inconclusive, TDP1 cell noCPT 18µM (no result: ClpP mod)
CCc1nc2cc(C(=O)NC3CCS(=O)(=O)C3)cc(NC(=O)c3ccccc3OC)c2n1C (centres undefined)	none (no result: TDP1 inh, ClpP mod)
Cc1ccc(CCNC(=O)CCn2nc(-c3ccc(C)cc3)ccc2=O)cc1	TDP1 cell CPT 23µM, TDP1 cell noCPT inconclusive
CC[C@H]1OC(=O)[C@H](C)[C@@H](O[C@H]2C[C@@](C)(OC)[C@@H](O)[C@H](C)O2)[C@H](C)[C@@H](O[C@@H]2O[C@H](C)C[C@H](N(C)C)[C@H]2O)[C@](C)(O)C[C@@H](C)CN(C)[C@H](C)[C@@H](O)[C@]1(C)O	TDP1 cell CPT inconclusive
O=C(Cn1cnc2ccccc2c1=O)N1CCN(c2ccccc2)CC1	none
COc1ccc(N2CCN(CC(O)COC(c3ccc(F)cc3)c3ccc(F)cc3)CC2)cc1 (centres undefined)	TDP1 cell CPT 18µM, TDP1 cell noCPT 29µM (no result: TDP1 inh)
CCOC(=O)c1ccc(NC(=O)Cn2nc(C)c3ccccc3c2=O)cc1	none (no result: TDP1 inh)
O=C(c1ccc(Cl)c(S(=O)(=O)NCc2cccnc2)c1)N1CCCC1	TDP1 cell CPT inconclusive, TDP1 cell noCPT 2.9µM
O=c1[nH]c(SCc2ccc(Br)cc2)nc2c1CCCC2	TDP1 cell CPT inconclusive, TDP1 cell noCPT inconclusive
CCCNc1nc2c(c(=O)n(C)c(=O)n2C)n1CCCc1ccccc1	TDP1 cell CPT 13µM, TDP1 cell noCPT 18µM (no result: TDP1 inh)
Cc1ccc(C)c(OCCn2cc(C(=O)O)c3ccccc32)c1	none (no result: ClpP mod)
Cc1ccccc1NS(=O)(=O)c1ccc(Br)s1	none
COC(=O)c1ccc(COC(=O)c2ccccn2)cc1	none
COc1ccc(-n2nc3c(c2NC(=O)C(=O)NCc2ccccc2)CSC3)cc1	TDP1 cell CPT inconclusive, TDP1 cell noCPT inconclusive
NC(=O)c1ccc(-c2nc(-c3ccc4c(c3)OCO4)c(-c3ccccn3)[nH]2)cc1	TDP1 cell CPT 21.1µM, TDP1 cell noCPT 18.8µM (no result: ClpP mod)
CCn1cc(C(=O)NCc2cccnc2)c(=O)c2cc(F)c(N3CCN(C(=O)c4ccco4)CC3)cc21	TDP1 cell CPT 20.6µM, ClpP mod inconclusive, TDP1 cell noCPT 20.6µM
Cc1ccc(NS(=O)(=O)c2ccc3c(c2)C(C(C)C)C(=O)N3)cc1C (centres undefined)	TDP1 cell CPT inconclusive, TDP1 cell noCPT 29µM
COc1cc(CO)ccc1OCc1ccc(Cl)nc1	none (no result: TDP1 inh)
COc1ccc(-c2nnc(SCC(=O)NNC(=O)Cc3ccccc3)n2C)cc1OC	TDP1 cell CPT inconclusive, TDP1 cell noCPT 23µM
CCC(C)(C)n1nnnc1C(c1cccs1)N1CCCCC1 (centres undefined)	TDP1 cell CPT inconclusive, TDP1 cell noCPT 18µM
N#Cc1cccc(C#N)c1Oc1ccc(S(=O)(=O)Nc2ccc(Cl)cc2)cc1	TDP1 cell noCPT 16µM
O=C(Nc1cccc(C(F)(F)F)c1)Nc1ccon1	TDP1 cell noCPT inconclusive
Clc1cccc(CN2CCN(c3ncccn3)CC2)c1Cl	TDP1 cell noCPT inconclusive (no result: TDP1 inh)
O=C(CN1C(=O)NC2(CCCC2)C1=O)NCCc1ccccc1	none
Fc1ccc(-n2cc(-c3ccccc3)c3c(N4CCOCC4)ncnc32)cc1	TDP1 cell CPT 20.6µM, TDP1 cell noCPT 20.6µM (no result: ClpP mod)
CC(=O)Nc1ccc(NC(=O)C2CCN(S(C)(=O)=O)CC2)cc1	none (no result: TDP1 inh)
Cc1ccc(C(=O)OCC(=O)Nc2nc(-c3ccccc3)cs2)cc1NC(=O)c1ccco1	TDP1 cell CPT inconclusive, TDP1 cell noCPT inconclusive
Cc1csc(NC(=O)CSc2nc(C(C)C)nc3ccccc23)n1	TDP1 cell CPT inconclusive, TDP1 cell noCPT 12µM (no result: ClpP mod)
CC(C)CNc1ncnc2c1ncn2[C@H]1CN(Cc2ccc(-c3ccccc3)cc2)C[C@@H](CO)O1	TDP1 cell CPT 5.2µM, TDP1 cell noCPT 4.1µM (no result: TDP1 inh)
CC(C)CC(=O)NC(NC(=S)Nc1cccc2cccnc12)C(Cl)(Cl)Cl (centres undefined)	TDP1 cell CPT 8.2µM, TDP1 cell noCPT 8.2µM
c1ccc(-c2nnc(-c3ccccn3)nn2)nc1	TDP1 cell CPT 15µM, TDP1 cell noCPT inconclusive (no result: TDP1 inh)
O=C1C(=O)N(Cc2cccs2)c2ccccc21	TDP1 cell CPT 4.61µM, TDP1 cell noCPT 5.17µM
Oc1ccc(NCc2ccccc2OCc2ccc(Cl)cc2)cc1	TDP1 cell CPT 29µM, TDP1 cell noCPT 21µM
Nc1nc(CSC(=S)N2CCN(c3ccccc3)CC2)nc(Nc2ccccc2)n1	TDP1 cell CPT 23µM, ClpP mod inconclusive, TDP1 cell noCPT inconclusive
Cc1noc(C)c1C(=O)OCC(=O)NCc1ccccc1	none (no result: ClpP mod)
CC1c2cc3c(cc2CCN1C(=O)c1ccc(Br)cc1)OCCCO3 (centres undefined)	TDP1 cell CPT 16µM, TDP1 cell noCPT 7.3µM
